S16 viability: S16 Schwann cell cytotoxicity; S16 Pmp22-F2sN Schwann cells viability, CellTiter-Glo, 24 h; Potency, µM (titrated, usually from 57.5 µM), for the others: top-dose activity change, negative = cytotoxicity, actives largely listed as cytotoxic; 43,000 compounds, 0.48% hits; AID 1508642; note: nearly all actives have a fitted effect of over 65% in size
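Luminescence from CellTiter-Glo, read by CCD camera after a 15 min room-temperature incubation, served as the viability signal. Reporter Schwann cells (S16 Pmp22-F2sN) had been treated with pin-transferred compounds for 24 h at 37C.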
pS6 MEF inh: inhibitors of mTORC1 signaling in Tsc2-/- p53-/- MEF cells | Tsc2-/- p53-/- MEF, phospho-rpS6 immunofluorescence/PI, 24 h | Potency, µM (series often up to 38.3 µM), for inactives: at the top dose activity change, negative = inhibition, hits mostly inhibitors | 44,000 compounds, 0.78% hits | AID 493208;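 note: plate controls were DMSO for no effect and rapamycin for full effect; nearly all actives have a fitted effect of over 50% in size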
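Tsc2-/-, p53-/- MEFs (empty-vector stable line) in DMEM + 10% FBS were treated with compounds 24 h at 37 degree Celsius, fixed, and immunostained for phospho-rpS6 (Alexa-488) with propidium iodide counterstain. Laser-scanning cytometry gave % positive cells, normalized against 7.5 nM rapamycin and DMSO.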
p53null 39C kill: p53 null cell cytotoxicity, nonpermissive temperature. H1299 p53-null (neo) cells, 39C, ATPlite viability, 24 h. Potency, µM (doses to about 46.1 µM), for inactives: at the top dose activity, negative = cell killing, usual class: cytotoxic. 55,000 compounds, 0.97% hits;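 note: 0% = DMSO only and -100% = full killing by 100 µM tamoxifen; nearly all actives have a fitted effect of over 50% in size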
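H1299 lung cancer cells, p53-null (H1299-neo) or expressing p53 A138V (H1299-p53A138V), were plated overnight at 37C, then exposed to compounds at up to 46 uM for 24 hr at 39C. Viability was read by ATP-based luminescence.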
SKOV3 invasion: blocks SKOV3ip1 adhesion and invasion in omental model | AID 1963576 | 46,000 compounds, 0.1% hits | SKOV3ip1-GFP adhesion/invasion on 3D omental model, fluorescence | Potency, µM (highest dose often 45.8 µM), inactives show at the highest dose activity change, negative = inhibition, most hits filed as inhibitors;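 note: plate controls were DMSO wells for no effect and tomatine positive control wells for full effect; nearly all actives have a fitted effect of over 65% in size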
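A 3D layer of primary human omental fibroblasts, mesothelial cells, fibronectin and collagen I, grown 48 hr, received SKOV3ip1-GFP cells in serum-free medium plus compounds at 0.36-46 umol/L. After 2 hr RT and 16 hr 37 C, fixed adherent GFP cells were counted; normalized to DMSO and tomatine.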
PMP22 txn: modulators of PMP22 gene transcription in S16 Schwann cells. S16 Pmp22-F2sN Schwann cells (luciferase reporters placed in the Pmp22 gene), FLuc/NLuc coincidence luminescence, 24 h. Potency, µM (highest dose often 57.5 µM), for the others: top-dose activity change, negative = inhibition, hits mostly inhibitors. 43,000 compounds, 2% hits. AID 1508649; active = clear falling dose curves in both reporters; inconclusive = both reporters move, but less clearly or upward; inactive = either reporter flat; the % is the NLuc reporter signal
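Schwann cells carrying the coincidence reporter were exposed to library compounds for 24 h at 37C, then lysed and read for FLuc and, after quenching, NLuc luminescence on a CCD imager.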
p53null 32C tox: kills p53 null cells at the permissive temperature. H1299-neo p53 null cells, ATP luminescence, 24 h, 32C. Potency, µM (series often up to 46.1 µM), inactives show top-dose activity change, negative = cytotoxicity, usual class: cytotoxic. 55,000 compounds, 0.62% hits. AID 903;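 note: 0% = DMSO only and -100% = full killing by 100 µM tamoxifen; nearly all actives have a fitted effect of over 55% in size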
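H1299-neo (p53 null) cells, 600/well, treated 24 h at 32C with compound up to 46 uM; ATPlite luminescence viability, normalized to DMSO and 100 uM tamoxifen; AC50 by Hill fit.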
The depositor's hits bear a star; i = inactive; ? = inconclusive; . = no result shown. In the library only some 3% were active in any assay of this set; here they are far more common. Unless noted, calls come from the whole dose curve; as a rule, active = well fitted curve in the direction sought with a large enough effect; inconclusive = small, poorly fitted or top-dose-only effect, or another doubt; inactive = no such curve, though single readings can be large; an effect the other way counts as inactive or inconclusive. Unless noted, % is set by controls: 0 for no effect and ±100 for the full control effect; potency is the fitted concentration of half-maximal effect.

SMILES	S16 viability	pS6 MEF inh	p53null 39C kill	SKOV3 invasion	PMP22 txn	p53null 32C tox
COc1ccc(Cl)cc1NC(=O)c1cc2c(=O)n3ccccc3nc2s1	-14.2%	-12.5%	12.6µM*	i	-20.0%	-19.7%
COc1cc2ncn(-c3cc(OCc4ccccc4S(C)(=O)=O)c(C#N)s3)c2cc1OC	.	.	.	-0.1%	.	.
O=C(NC1CCN(Cc2ccccc2)CC1)c1ccc(Cn2c(=O)c3ccccc3n(Cc3ccccc3)c2=O)cc1	5.8%	-7.5%	14.8%	i	-31.5%	6.2%
O=C(COc1ccccc1)Nc1ccc2nc(SCC(=O)N3CCc4ccccc43)sc2c1	-11.5%	-6.7%	-14.7%	0.2%	?	-10.1%
CCCNS(=O)(=O)Nc1ncnc(OCCOc2ncc(Br)cn2)c1-c1ccc(Br)cc1	.	.	.	-13.2%	.	.
CCS(=O)(=O)c1ncc(Cl)c(C(=O)Nc2c(C(=O)Nc3cccc(C)c3)oc3ccccc23)n1	2.24µM*	?	?	-8.5%	3.18µM*	?
COc1ccc(-n2ncc3c(NC4CCCC4)ncnc32)cc1	?	-18.1%	7.6%	-0.2%	?	5.01µM*
COc1ccc(CNC(=O)C2CCN(c3nc4ccc(C)cc4[nH]3)CC2)cc1	0.1%	13.1µM*	-4.9%	-4.9%	-2.1%	3.5%
O=c1cc(N2CCOCC2)oc2c(-c3cccc4c3sc3ccccc34)cccc12	.	.	.	-28.9%	.	.
CCn1c(=NC(=O)c2ccc3c(c2)OCCO3)sc2c(C)ccc(OC)c21	2.4%	-18.6%	?	i	9.17µM*	-18.0%
CCCn1c(=O)c2[nH]c(-c3cnn(Cc4cccc(C(F)(F)F)c4)c3)nc2n(CC)c1=O	.	.	.	2.9%	.	.
COc1ccnc2[nH]cc(C(=O)C(=O)N3CCN(C(=O)c4ccccc4)C[C@@H]3C)c12	.	.	.	-8.2%	.	.
CCN1CCOC(=O)C1CC(=O)Nc1ccc(C(C)=O)cc1 (stereo unspecified)	19.9%	?	.	6.4%	?	.
c1ccc(-n2ncc3c(NC4CCCC4)ncnc32)cc1	18.1%	0.0%	?	-4.8%	-9.7%	15.8µM*
O=C(/C=C/c1cn(CC(O)CN2CCCCCC2)c2ccccc12)c1ccccc1 (stereo unspecified)	?	?	-21.5%	-12.1%	?	-8.9%
CCOc1ccc(-c2nonc2NC(=O)c2oc3ccc(Br)cc3c2C)cc1	-14.9%	-22.9%	?	-3.8%	?	12.6µM*
COc1cc(-c2noc(-c3ccc(NCc4cccnc4)c([N+](=O)[O-])c3)n2)cc(OC)c1OC	-7.5%	0.2%	-7.8%	i	7.08µM*	-9.7%
COc1ccc(-c2nn(C)c3sc(C(=O)Nc4cccc(F)c4)cc23)cc1OC	14.1µM*	?	2.7%	-34.6%	?	4.6%
CC(C)(C)c1nc2c3cc[nH]c(=O)c3c3cc(F)ccc3c2[nH]1	.	.	.	4.8%	.	.
C#CCn1c(/C=C/c2ccc(Cl)cc2)nc2ccccc21	?	0.9%	3.98µM*	-4.0%	3.3%	3.16µM*

Bioassay records deposited in PubChem by National Center for Advancing Translational Sciences (NCATS).
